Results reported in the antibiotic and cytotoxicity screens of Wong et al. (2023).
The campaign covered roughly 39,000 compounds. About 3,300 (8.5%) were called active. The entries come from a sample that favours actives as a whole.

Each molecule was assayed on HepG2 (assay: cytotoxicity call (relative viability < 0.9)). Details: 10 µM.

SMILES	cytotoxicity call
CNC[C@@H]1OCCCC[C@@H](C)Oc2ccc(NC(=O)c3ccncc3)cc2C(=O)N([C@H](C)CO)C[C@@H]1C	inactive
Cc1ccc(S(=O)(=O)Nc2ccc3c(c2)C(=O)N([C@@H](C)CO)C[C@H](C)[C@@H](CN(C)C(=O)C2CCCCC2)OCCCC[C@H](C)O3)cc1	inactive
C[C@@H]1CN([C@@H](C)CO)C(=O)Cc2cc(NS(=O)(=O)c3ccc(F)cc3)ccc2O[C@@H]1CN(C)S(=O)(=O)c1cn(C)cn1	inactive
C[C@@H]1CCCCO[C@H](CN(C)Cc2ccc(C(F)(F)F)cc2)[C@H](C)CN([C@H](C)CO)C(=O)c2cc(NC(=O)NC3CCCCC3)ccc2O1	active
Cc1ccc(S(=O)(=O)Nc2ccc3c(c2)C(=O)N([C@H](C)CO)C[C@H](C)[C@@H](CN(C)Cc2ccc(C(F)(F)F)cc2)OCCCC[C@H](C)O3)cc1	active
O=C1O[C@H](c2ccccc2)[C@H](c2ccccc2)N2[C@H]1[C@@H](C(=O)N1CCCCCCC1)[C@]1(C(=O)Nc3ccc(C#CC4=CCCCC4)cc31)[C@H]2c1ccc(O)cc1	inactive
C[C@H](CO)N1C[C@H](C)[C@H](CN(C)C(=O)Nc2ccc3c(c2)OCO3)OCCCC[C@H](C)Oc2ccc(NC(=O)Nc3cccc4ccccc34)cc2C1=O	inactive
Cc1noc(C)c1NC(=O)N(C)C[C@H]1OCCCC[C@H](C)Oc2ccc(NS(=O)(=O)c3cccs3)cc2C(=O)N([C@H](C)CO)C[C@@H]1C	inactive
C[C@@H]1CN([C@H](C)CO)C(=O)Cc2cc(NC(=O)C3CCCCC3)ccc2O[C@@H]1CN(C)Cc1ccc(Oc2ccccc2)cc1	inactive
C[C@H](CO)N1C[C@H](C)[C@H](CN(C)C(=O)CN(C)C)Oc2cc(-c3cncnc3)ccc2S1(=O)=O	inactive
C[C@@H]1CN([C@@H](C)CO)C(=O)Cc2cc(NS(=O)(=O)c3cn(C)cn3)ccc2O[C@H]1CN(C)C(=O)Nc1ccc(F)cc1	inactive
C[C@@H]1CN([C@H](C)CO)C(=O)c2cc(NC(=O)Nc3cccc4ccccc34)ccc2O[C@@H]1CN(C)S(=O)(=O)c1ccc(Cl)cc1	inactive
C=CC(C)(O)CCC=C(C)C (stereo not drawn)	inactive
COc1cccc(NC(=O)N(C)C[C@@H]2Oc3ncc(C#Cc4cccnc4)cc3C(=O)N([C@H](C)CO)C[C@@H]2C)c1	inactive
COc1ccc(S(=O)(=O)Nc2ccc3c(c2)C(=O)N([C@@H](C)CO)C[C@H](C)[C@@H](CN(C)Cc2ccccc2)OCCCC[C@@H](C)O3)cc1	inactive
C[C@@H]1CCCCO[C@H](CN(C)C(=O)Nc2ccc(C(F)(F)F)cc2)[C@@H](C)CN([C@@H](C)CO)C(=O)c2cc(NS(=O)(=O)c3ccccc3)ccc2O1	inactive
CC=Cc1ccc2n(c1=O)C[C@@H]1[C@@H](CO)[C@H](C(=O)NCCc3cn(C)cn3)[C@H]2N1C(=O)C1CC1	inactive
C[C@@H]1CN([C@@H](C)CO)C(=O)c2c(c3ccccc3n2C)-c2ccccc2CO[C@@H]1CN(C)C(=O)Nc1ccccc1	inactive
Cc1sc(N)nc1-c1ccccc1	inactive
CCO/C(O)=C1/C(=O)CN(C)C1=O	inactive
CN(C)CCCNC(=O)C[C@@H]1C=C[C@H](NS(=O)(=O)c2ccccc2)[C@@H](CO)O1	inactive
Cc1ccc(S(=O)(=O)N(C)C[C@@H]2OCCCC[C@@H](C)Oc3ccc(NC(=O)Nc4ccccc4)cc3C(=O)N([C@@H](C)CO)C[C@@H]2C)cc1	inactive
C[C@H]1CN([C@@H](C)CO)C(=O)c2cc(C#CCc3ccccc3)cnc2O[C@H]1CN(C)CC1CCOCC1	inactive

SMILES	cytotoxicity call
Cc1noc(C)c1NC(=O)N(C)C[C@@H]1Oc2ccc(NS(=O)(=O)c3c(C)noc3C)cc2C(=O)N([C@H](C)CO)C[C@@H]1C	inactive
NS(=O)(=O)c1cccc2c1c([N+](=O)[O-])cc1[nH]c(=O)c(=O)[nH]c12	inactive
COCC(=O)N1C[C@H](C)[C@H](OC)CN(C)C(=O)c2ccc(NC(=O)c3ccc(OC)cc3)cc2OC[C@@H]1C	inactive
C[C@@H]1CN([C@H](C)CO)C(=O)c2cccc(NS(=O)(=O)c3ccc(F)cc3)c2O[C@H]1CN(C)S(=O)(=O)c1cn(C)cn1	inactive
C[C@H](CO)N1C[C@H](C)[C@@H](CN(C)S(=O)(=O)c2ccc(Cl)cc2)OCc2cnnn2CCCC1=O	inactive
C[C@H](CO)N1C[C@H](C)[C@@H](CN(C)Cc2ccc3c(c2)OCO3)OCCCC[C@H](C)Oc2ccc(NC(=O)c3ccccc3)cc2C1=O	inactive
C[C@@H]1CCCCO[C@@H](CN(C)CC2CC2)[C@H](C)CN([C@H](C)CO)C(=O)c2cc(NS(C)(=O)=O)ccc2O1	inactive
Cc1noc(C)c1S(=O)(=O)N(C)C[C@H]1Oc2ccc(NC(=O)Nc3ccc4c(c3)OCO4)cc2C(=O)N([C@@H](C)CO)C[C@H]1C	inactive
COc1ccc(S(=O)(=O)Nc2ccc3c(c2)C(=O)N([C@@H](C)CO)C[C@@H](C)[C@H](CN(C)CC2CCCCC2)OCCCC[C@H](C)O3)cc1	inactive
CO[C@H]1CN(C)C(=O)c2cc(NS(C)(=O)=O)ccc2OC[C@H](C)N(C(=O)C2CCCCC2)C[C@H]1C	inactive
Cc1ccc(OCCn2c(CC(C)(C)C)nc3ccccc32)cc1	inactive
C[C@@H]1CN([C@H](C)CO)S(=O)(=O)c2ccc(C#CC3CC3)cc2O[C@H]1CN(C)Cc1ccc(F)cc1	active
C[C@@H]1CN([C@H](C)CO)C(=O)c2cc(NC(=O)c3ccccc3)ccc2O[C@@H](C)CCCCO[C@H]1CN(C)S(=O)(=O)c1ccc(F)cc1	active
C[C@@H]1CCCCO[C@H](CN(C)CC2CCCCC2)[C@H](C)CN([C@H](C)CO)C(=O)c2cc(NC(=O)c3ccccc3)ccc2O1	active
C[C@@H]1CN([C@H](C)CO)C(=O)c2cc(NS(=O)(=O)c3cn(C)cn3)ccc2O[C@@H](C)CCCCO[C@@H]1CN(C)S(=O)(=O)c1ccccc1	inactive
C[C@@H]1CN([C@H](C)CO)C(=O)Cc2cc(NC(=O)Nc3cccc4ccccc34)ccc2O[C@@H]1CN(C)Cc1ccc2c(c1)OCO2	active
C[C@@H]1CN([C@H](C)CO)C(=O)Cc2cc(NC(=O)Nc3cccc4ccccc34)ccc2O[C@H]1CN(C)C(=O)Nc1ccc(F)cc1	inactive
O=C(Nc1ccc(-c2nc3ccc(NC(=O)c4ccc(NC(=O)c5cccc6ccccc56)cc4)cc3[nH]2)cc1)c1ccc(NC(=O)c2cccc3ccccc23)cc1	inactive
Cc1cccc(N2CCC(N)CC2)c1	inactive
C[C@H]1CN([C@@H](C)CO)C(=O)c2cccc(NC(=O)C3CCCCC3)c2O[C@H]1CN(C)Cc1ccc(-c2ccccc2)cc1	inactive
COc1ccc(NC(=O)Nc2cccc3c2O[C@@H](CN(C)C(=O)Nc2cccc4ccccc24)[C@H](C)CN([C@H](C)CO)C3=O)cc1	inactive
CCCN(C)C[C@H]1OCCCC[C@@H](C)Oc2ccc(NS(=O)(=O)c3ccc(Cl)cc3)cc2C(=O)N([C@@H](C)CO)C[C@H]1C	active
CO[C@@H]1CN(C)C(=O)c2ccc(NC(=O)c3ccc(F)cc3)cc2OC[C@H](C)N(C(=O)CN(C)C)C[C@@H]1C	inactive

SMILES	cytotoxicity call
C[C@H]1CC=CC[C@H](c2cccc(Cl)c2)NC(=O)[C@H](Cc2ccccc2)N(C)C(=O)c2ccccc2O1	inactive
C[C@@H]1CCCCO[C@@H](CN(C)C(=O)Cc2ccccc2)[C@H](C)CN([C@@H](C)CO)C(=O)c2cc(NC(=O)Nc3ccccc3)ccc2O1	inactive
CC(C)NC(=O)N[C@@H]1C=C[C@@H](CC(=O)NCCCN(C)C)O[C@@H]1CO	inactive
C[C@@H]1CN([C@H](C)CO)C(=O)Cc2cc(NC(=O)Nc3cccc4ccccc34)ccc2O[C@@H]1CN(C)Cc1ccc(Oc2ccccc2)cc1	active
C[C@H](NC(=O)[C@@H](Cc1ccc2ccccc2c1)NC(=O)[C@@H](C)N)C(=O)N[C@@H](Cc1c[nH]c2ccccc12)C(=O)N[C@H](Cc1ccccc1)C(=O)N[C@@H](CCCCN)C(N)=O	inactive
COc1ccc2c3c([nH]c2c1)[C@@H](CO)N(C[C@]13CCN(CC1)C(=O)Nc1cccc(c1)F)C(=O)c1ccc(cc1)F	inactive
COc1ccc2c3c([nH]c2c1)[C@@H](CO)N(C[C@]13CCN(CC1)Cc1ccccc1OC)C(=O)Nc1ccc(cc1)F	active
COc1ccccc1-c1ccc2c(c1)O[C@H](CN(C)CC1CCOCC1)[C@@H](C)CN([C@H](C)CO)S2(=O)=O	inactive
NC(=S)Nc1ccncc1	inactive
NC[C@@H](O)c1ccc2ccccc2c1	inactive
CN(C)CCCN1c2ccccc2CCc2ccccc21.Cl	active
C[C@H](CO)N1C[C@H](C)[C@@H](CN(C)C(=O)c2cnccn2)Oc2ncc(/C=C/c3ccccc3)cc2C1=O	inactive
C[C@H](CO)N1C[C@H](C)[C@@H](CN(C)Cc2ccc(C(=O)O)cc2)OCc2ccccc2-c2c(n(C)c3ccccc23)C1=O	inactive
Cc1noc(C)c1NC(=O)Nc1ccc2c(c1)C(=O)N([C@H](C)CO)C[C@H](C)[C@H](CN(C)Cc1ccccc1)OCCCC[C@H](C)O2	inactive
COc1ccc(NC(=O)Nc2ccc3c(c2)C(=O)N([C@H](C)CO)C[C@H](C)[C@@H](CN(C)Cc2ccc(-c4ccccc4)cc2)O3)cc1	inactive
C[C@@H]1CN([C@@H](C)CO)C(=O)c2cc(NS(C)(=O)=O)ccc2O[C@@H](C)CCCCO[C@H]1CN(C)CC1CC1	inactive
CNCc1cnc(NC)nc1	inactive
C[C@@H]1CN([C@@H](C)CO)C(=O)c2cc(/C=C/c3ccccc3)cnc2O[C@H]1CN(C)C(=O)Nc1ccc(C(F)(F)F)cc1	inactive
O=C(CN1CCOCC1)N[C@H]1CC[C@@H](CCn2cc(C3CC3)nn2)O[C@H]1CO	active
CN(c1ncccc1CNc1nc(Nc2ccc3c(c2)CC(=O)N3)ncc1C(F)(F)F)S(C)(=O)=O	active
C[C@@H]1CCCCO[C@@H](CN(C)C(=O)Nc2cccc3ccccc23)[C@H](C)CN([C@@H](C)CO)C(=O)c2cc(NC(=O)NC3CCCCC3)ccc2O1	inactive
C[C@@H]1CN([C@@H](C)CO)C(=O)Cc2cc(NC(=O)CCCN(C)C)ccc2O[C@@H]1CN(C)Cc1ccc(Oc2ccccc2)cc1	active
